20 compounds from PubChem BioAssay (NCI) can be followed below.

Among the test systems are BT-549 breast; MDA-MB-435 melanoma; SW-620 colon; MCF7 breast; HCT-116 colon; HCC-2998 colon.
What all share (test): NCI-60 one-dose screen, 48 h (100 = growth as untreated, 0 = no growth, -100 = all killed)
Settings in all cases: 10 µM

About 83,000 compounds went through this panel and 20% of them were active in at least one assay; those are over-represented in the sample as a whole.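 Note: values are percent growth. 100 is the growth of untreated cells, values between 100 and 0 indicate rising inhibition; between -100 and 0 indicates cell death.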 Unmarked numbers belong to inactive results. Activity calls are given as the source filed them. How the source made its calls: active means growth percent below 10; inactive means the rest.

On to `C#Cc1ccc(-n2c(/C=C/c3ccc(C(F)(F)F)cc3)nc3ncccc3c2=O)cc1`, for which the growth is 24.8% with BT-549 breast; 6.06% (active) with MDA-MB-435 melanoma; -12.3% (active) with SW-620 colon; 14.9% in the assay on MCF7 breast; 1.75% (active) with HCT-116 colon; 18.7% with HCC-2998 colon.

With `CCOC(=O)N1C/C(=C/c2ccc(OC)cc2)C(=O)/C(=C/c2ccc(OC)cc2)C1`, the growth with BT-549 breast was -12.8% (active); in the assay with MDA-MB-435 melanoma, -33.4% (active); in the assay with SW-620 colon, -38.7% (active); with MCF7 breast, -5.59% (active); with HCT-116 colon, -82.8% (active); with HCC-2998 colon it was -92.5% (active).

`CC/C(=C(/c1ccc(OCCN(C)C)cc1)c1ccc(OC(=O)CCCCCCCCC(=O)c2c(C)[nH]c(/C=C3\N=C(c4ccc[nH]4)C=C3OC)c2C)cc1)c1ccccc1`: the growth with BT-549 breast was 69.2%; in the assay with MDA-MB-435 melanoma it was 52.8%; with SW-620 colon, 53.8%; in the assay on MCF7 breast it was -2.49% (active); in the assay on HCT-116 colon, 21.6%; with HCC-2998 colon it was 100%.

Regarding `COc1ccc(-c2nc(-c3nc4cc(Cl)c(F)cc4[nH]3)c3ccccn23)cc1`, the growth in the assay on BT-549 breast was 91%; with MDA-MB-435 melanoma, 64.4%; in the assay with SW-620 colon, 71.6%; with MCF7 breast, 58.1%; with HCT-116 colon, 71.4%; in the assay with HCC-2998 colon, 72.2%.

Regarding `CCC(=O)N1C/C(=C/c2ccc(Br)cc2)C(=O)/C(=C/c2ccc(Br)cc2)C1`, the growth was -48.4% (active) with BT-549 breast; -63% (active) with MDA-MB-435 melanoma; -64.2% (active) in the assay with SW-620 colon; -16.1% (active) in the assay with MCF7 breast; -88.4% (active) in the assay on HCT-116 colon; -85.9% (active) in the assay with HCC-2998 colon.

As to `C#Cc1ccc(-n2c(/C=C/c3ccc(O)c(OC)c3)nc3ncccc3c2=O)cc1`, the growth is 95.5% in the assay on BT-549 breast; 71.2% with MDA-MB-435 melanoma; 102% in the assay on SW-620 colon; 89.1% in the assay on MCF7 breast; 97.4% in the assay on HCT-116 colon; 112% in the assay with HCC-2998 colon.

For the compound `CC/C(=C(/c1ccc(OCCN(C)C)cc1)c1ccc(OC(=O)CCC(=O)c2c(C)[nH]c(/C=C3\N=C(c4ccc[nH]4)C=C3OC)c2C)cc1)c1ccccc1`, the growth in the assay with BT-549 breast is 48.4%; with MDA-MB-435 melanoma it was 14%; with SW-620 colon, -42% (active); with MCF7 breast, -12.1% (active); in the assay on HCT-116 colon, 5.92% (active); with HCC-2998 colon, 41.6%.

As to `N#CCCN1C/C(=C/c2ccc(Br)cc2)C(=O)/C(=C/c2ccc(Br)cc2)C1`, the growth with BT-549 breast is -23.3% (active); with MDA-MB-435 melanoma, -43.3% (active); with SW-620 colon, -53.7% (active); with MCF7 breast it was 0.16% (active); in the assay with HCT-116 colon it was -50.8% (active); with HCC-2998 colon, -87.4% (active).

Take `O=C1/C(=C\c2ccc(Cl)cc2)CN(C(=S)Nc2ccccc2)C/C1=C\c1ccc(Cl)cc1`: the growth in the assay on BT-549 breast was -66.6% (active); in the assay with MDA-MB-435 melanoma it was -82.1% (active); in the assay on SW-620 colon it was -84.9% (active); in the assay on MCF7 breast, -83.9% (active); with HCT-116 colon it was -62.8% (active).

In the case of `C#Cc1ccc(-n2c(/C=C/c3ccc(Cl)c(F)c3)nc3ncccc3c2=O)cc1`, the growth in the assay with BT-549 breast was 10.7%; with MDA-MB-435 melanoma, -3.46% (active); with SW-620 colon, -27.3% (active); in the assay on MCF7 breast, 3.48% (active); in the assay with HCT-116 colon it was -52.8% (active); with HCC-2998 colon it was -84.3% (active).

Take `CSc1nn(-c2ccccc2)c2ncnc(Oc3ccc(C)cc3)c12`: the growth with BT-549 breast was 98%; in the assay on MDA-MB-435 melanoma, 102%; in the assay on SW-620 colon, 103%; with MCF7 breast, 97.7%; in the assay with HCT-116 colon, 85.3%; in the assay on HCC-2998 colon it was 99.4%.

`O=C1/C(=C\c2ccc(Br)cc2)CN(C(=O)c2ccccc2F)C/C1=C\c1ccc(Br)cc1`: the growth in the assay on BT-549 breast was -0.615% (active); in the assay with MDA-MB-435 melanoma it was -44.9% (active); in the assay on SW-620 colon, -56.4% (active); with MCF7 breast it was -33.5% (active); in the assay on HCT-116 colon it was -76.1% (active); in the assay with HCC-2998 colon, -81.3% (active).

Take `C#Cc1ccc(-n2c(/C=C/c3cc(OC)cc(OC)c3)nc3ncccc3c2=O)cc1`: the growth with BT-549 breast was 65.2%; in the assay with MDA-MB-435 melanoma it was 79.1%; in the assay with SW-620 colon, 105%; in the assay on MCF7 breast it was 68.5%; in the assay with HCT-116 colon it was 74.8%; with HCC-2998 colon, 94.2%.

On to `N=C(N)c1ccc(-c2ccc(-c3ccccc3)o2)nc1`, for which the growth in the assay with BT-549 breast was 101%; in the assay with MDA-MB-435 melanoma, 81.4%; with SW-620 colon, 86.7%; with MCF7 breast it was 72.3%; with HCT-116 colon it was 76.6%; in the assay with HCC-2998 colon, 27.5%.

Consider `CC(=O)N1C/C(=C/c2ccc(Cl)cc2)C(=O)/C(=C/c2ccc(Cl)cc2)C1`, for which the growth in the assay on BT-549 breast was -27.2% (active); with MDA-MB-435 melanoma it was -50.3% (active); in the assay on SW-620 colon it was -62.4% (active); in the assay on MCF7 breast, -48.4% (active); with HCT-116 colon, -66.4% (active); in the assay with HCC-2998 colon, -85.1% (active).

As for `CC/C(=C(/c1ccc(OCCN(C)C)cc1)c1ccc(OC(=O)CCCCC(=O)c2c(C)[nH]c(/C=C3\N=C(c4ccc[nH]4)C=C3OC)c2C)cc1)c1ccccc1`, the growth with BT-549 breast is 60.8%; in the assay with MDA-MB-435 melanoma, 61.4%; in the assay with SW-620 colon, 55.8%; in the assay on MCF7 breast, -22% (active); in the assay with HCT-116 colon it was 48.3%; in the assay with HCC-2998 colon it was 76.6%.

On to `COc1ccc(/C=C2/CN(C(=O)c3ccccc3F)C/C(=C\c3ccc(OC)cc3)C2=O)cc1`, for which the growth in the assay on BT-549 breast was 37%; in the assay on MDA-MB-435 melanoma it was -46.2% (active); with SW-620 colon it was -42.3% (active); with MCF7 breast, 8.16% (active); in the assay with HCT-116 colon it was -62.6% (active); in the assay with HCC-2998 colon it was -73.1% (active).

On to `CCC(=O)N1C/C(=C/c2ccc(Cl)cc2)C(=O)/C(=C/c2ccc(Cl)cc2)C1`, for which the growth is -18.7% (active) in the assay with BT-549 breast; -58.6% (active) with MDA-MB-435 melanoma; -63.6% (active) with SW-620 colon; -77.9% (active) in the assay on MCF7 breast; -85.4% (active) in the assay with HCT-116 colon; -89.3% (active) in the assay with HCC-2998 colon.

For `Cc1ccc(C(=O)N2C/C(=C/c3ccc(F)cc3)C(=O)/C(=C/c3ccc(F)cc3)C2)cc1`, the growth was 92.5% in the assay with BT-549 breast; 84.5% in the assay on MDA-MB-435 melanoma; 82.4% in the assay on SW-620 colon; 37.7% in the assay on MCF7 breast; 10.6% in the assay with HCT-116 colon; 108% in the assay with HCC-2998 colon.

As to `N=C(N)c1ccc(-c2ccc(-c3ccco3)o2)cc1`, the growth in the assay on BT-549 breast is 80.2%; with MDA-MB-435 melanoma, 55.4%; with SW-620 colon, 60.3%; with MCF7 breast it was 42.8%; with HCT-116 colon it was 42.5%; in the assay on HCC-2998 colon, -28.3% (active).
